In assay [1] the test system is Vero E6 infected with SARS-CoV-2. The experiment in a line: morphology score (similarity to uninfected cells); higher = more like uninfected cells. Particulars: 24 h.
Assay [2] has the same test system. The assay can be described thus: SARS-CoV-2 infection rate relative to infected DMSO; higher = more infection, active = 60 or less. Particulars: 24 h.

The values below come from the supplement of paper PMC13380429.

Structures can show the parent of a compound that is named as a salt.

In the case of `CC/C(=C(\c1ccc(O)cc1)c1ccc(OCCNC)cc1)c1ccccc1` [Endoxifen HCl] (10 µM), in assay [1], the morphology score came to 0.817. For the same molecule, the SARS-CoV-2 infection rate in assay [2] was 26% (active).
Molecule `CO[C@H]1CC[C@H](N(c2cc(C3=CCCCC3)sc2C(=O)O)C(=O)[C@H]2CC[C@H](C)CC2)CC1` (10 µM) had a morphology score in assay [1] of 0.155. The SARS-CoV-2 infection rate in assay [2] was 83% (inactive).
On the same counts, the results for `CCC(=O)NC[C@@H]1C[C@H]1c1cccc2c1CCO2` [tasimelteon] (10 µM) are 0.169 and 98.5% (inactive).
On the same counts, the results for `CCNC(=O)c1n[nH]c(-c2cc(Cl)c(O)cc2O)c1-c1ccc(OC)cc1` (10 µM) are 0.0403 and 104% (inactive).
